Experimental data taken from PubChem BioAssay AID588342 (National Center for Advancing Translational Sciences (NCATS), 2011).
Hit rate of the full screen: of about 360,000 compounds, about 25,000 (6.9%) were called active. Roughly 9% stayed inconclusive and do not appear here. Calls come from the whole dose curve; as a rule, active = well fitted inhibition curve with a large enough effect; inconclusive = small, poorly fitted or top-dose-only effect; inactive = flat fitted curve, though single readings scatter. The entries come from a sample that favours actives as a whole. A call without a number means that no potency is given here.

Target: Luciferin 4-monooxygenase (Photinus pyralis) (UniProt P08659)
Sequence (P08659 whole entry, looked up): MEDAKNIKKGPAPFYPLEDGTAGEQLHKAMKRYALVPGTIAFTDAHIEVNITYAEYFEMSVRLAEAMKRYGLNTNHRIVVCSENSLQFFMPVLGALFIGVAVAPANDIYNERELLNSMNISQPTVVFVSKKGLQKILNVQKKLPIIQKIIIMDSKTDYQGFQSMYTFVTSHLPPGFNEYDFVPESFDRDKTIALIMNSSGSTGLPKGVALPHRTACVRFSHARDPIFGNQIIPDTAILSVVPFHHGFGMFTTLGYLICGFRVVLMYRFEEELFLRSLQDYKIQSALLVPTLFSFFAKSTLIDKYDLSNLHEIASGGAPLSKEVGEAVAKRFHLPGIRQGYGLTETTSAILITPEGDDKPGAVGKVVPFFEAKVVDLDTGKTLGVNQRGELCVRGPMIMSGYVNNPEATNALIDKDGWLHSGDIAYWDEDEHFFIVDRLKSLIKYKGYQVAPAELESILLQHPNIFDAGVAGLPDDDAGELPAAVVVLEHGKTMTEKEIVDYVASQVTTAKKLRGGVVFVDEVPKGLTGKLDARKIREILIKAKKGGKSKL
Test: qHTS profiling assay for firefly luciferase inhibitor/activator using purifed enzyme and Km concentrations of substrates (counterscreen for miR-21 project); note: nearly all actives have a fitted effect of over 55% in size
Details: purified FLuc, luminescence inhibition; series mostly up to 57.5 µM
Source text: MLPCN Grant: 1 R21 NS059478-01 (miR-21 grant) Assay Provider: NCGC NCGC Assay Overview: Firefly (Photinus pyralis) luciferase is one of the most commonly used transcriptional reporters for a number of reasons. It is considered one of the more dynamically responsive reporters -that is, responsive to changes in reporter transcription - as it requires no post-translational modifications and is enzymatically active directly after protein synthesis (Wood, 1998). Additionally, the half-life of the luciferase protein is short relative to other reporter-gene products (Wood, 1995). Whereas reporters with long half-lives potentially allow for increased signal due to accumulation of reporter-gene product, once accumulated in the cell, dynamic changes in reporter-gene expression may be difficult to detect(Fan and Wood, 2007; Almond et al., 2004). It has been shown that wild-type P. pyralis luciferase has a half-life of approximately […] hours in mammalian cells (Thompson et al., 1991). Firefly luciferase reporter-gene assays are also generally considered one of the most sensitive assay types (Wood, 1995; Wood, 1998). Although light produced in a bioluminescence reaction is of lower intensity than that produced during fluorescence emission, this is offset by little to no background light inherent to luminescent assays. Thus the luciferase reporter can be expressed at much lower levels than fluorescent proteins while still providing robust signal. # However, it was initially observed, in 1991, by Thompson et al., that compounds that resemble the substrates of firefly luciferase (FLuc) can act as competitive inhibitors of the enzyme, and that these compounds, upon interaction with luciferase in the cell, can actually stabilize the protein and increase its half-life. Accumulated intracellular FLuc protein can be measured as an increase in luminescence signal, upon addition of detection reagents (which contain high concentrations of FLuc substrates) commonly used in high-throughput screening. In cell-based reporter gene assays that use FLuc as the reporter gene to quantitate the potential influence of a given compound against the target biology, this apparent increase in luminescence can mistakenly be interpreted as identification of a compound that is active against the target of interest. This is the case for the miR-21 FLuc reporter gene assay used to identify inhibitors of the miR-21 pathway (PubChem AID 2289) - compounds of interest will inhibit miR-21 biogenesis/expression or activity, and are identified by causing an increase in luminescence, due to increased FLuc translation. However, FLuc inhibitory compounds that stabilize the FLuc protein will give an identical read-out, making it difficult to distinguish compounds that are active against the target from those active against FLuc. Previous profiling work to determine the prevalence of compounds that affect FLuc enzymatic activity (PubChem AID 411) identified that ~3% of the MLSMR library (then at ~72K) inhibited FLuc. […] Since the MLSMR had grown to ~350K compounds, and since it was expected that a significant percentage of compounds found active in the miR-21 FLuc assay would be FLuc inhibitors, the library was screened for activity against FLuc using a biochemical assay of purified FLuc and KM concentrations of FLuc substrates (D-luciferin and ATP).
NCGC Assay Protocol Summary: Reagents: 50mM Tris acetate, pH 7.5; 10mM Mg acetate; 10uM D-luciferin (Sigma #L9504); 10uM ATP; 0.01% Tween-20; 0.05% BSA; 10nM P. pyralis luciferase (Sigma #L9506) Control compounds used were two known firefly luciferase inhibitors (compounds (2) and (5) in Auld et al., 2010), and DMSO. […]

Structure (SMILES) | Potency
CC(C)c1c(CN(C)C(C)Cc2ccccc2)n(C)n(-c2ccccc2)c1=O (stereo not drawn) | inactive
COc1cccc(-c2nc3ccc(N4CCN(C)CC4)cc3[nH]2)c1 | 0.269 µM (active)
Cc1nc2ccc(N3CCN(C)CC3)cc2nc1C | 19 µM (active)
O=C(Nc1cccc(OC(=O)N2CCCCC2)c1)N1CCOCC1 | inactive
Cc1ccc(NC(=O)N(Cc2ccc3c(c2)OCO3)C2CCN(Cc3ccccc3)CC2)cc1F | inactive
COC(=O)C1=C(c2ccc(-c3ccccc3)c(F)c2)C[C@@H]2CC[C@H]1N2C(=O)NCc1ccc(F)cc1 | inactive
N#Cc1ccc(Cn2cc(C(=O)c3ccco3)c3ccccc32)cc1 | 19 µM (active)
Cc1cccc(N2C(=O)NC(=O)/C(=C\c3cnn(-c4ccccc4)c3)C2=O)c1 | 15.1 µM (active)
CSC1=NP(=S)(SC)N(C)c2nc3n(c21)CCC3 (stereo not drawn) | inactive
COC(=O)C1=C(c2ccccc2OCc2ccccc2)C[C@@H]2CC[C@H]1N2C(=O)NCc1ccc(OC)cc1 | inactive
O=C(OCC(=O)c1cccs1)C1=COCCO1 | 23.9 µM (active)
CC(=O)Nc1ccc(C(=O)C(Cc2ccccc2)N(C)C)cc1 (stereo not drawn) | inactive
CN(C)C(=O)Oc1ccc2c(c1)O/C(=C\c1ccccc1)C2=O | 9.53 µM (active)
O=[N+]([O-])c1cnc2ccc3ccccc3c2c1 | inactive
COC(=O)C1=C(c2ccc(F)cc2OCc2ccccc2)C[C@@H]2CC[C@H]1N2C(=O)NCc1ccc(C(C)(C)C)cc1 | inactive
Cn1c(O)c(C=NCCCC(=O)O)c(=O)n(C)c1=O | inactive
CC(C)c1ccc(OCC(=O)N2CCCN(C)CC2)cc1 | inactive
O=C(O)c1ccccc1NC(=O)C1C2CCC(O2)C1C(=O)O (stereo not drawn) | inactive
Cc1ccccc1NC(=O)COC(=O)c1cc(C)n(C2CC2)c1C | inactive
COC(=O)C1=C(c2c(C)noc2C)C[C@@H]2CC[C@H]1N2C(=O)NCc1ccc2c(c1)OCO2 | inactive
O=[N+]([O-])c1ccc(C2C3C(c4ccccc4)=NC4(CCCCC4)N32)cc1 (stereo not drawn) | inactive
CC(C)Oc1ccc(NC(=O)c2cc3ccccc3o2)cc1 | 1.51 µM (active)
CCN(CC)C(=O)c1ccc(NC(=O)c2sccc2-c2ccccc2)cc1 | inactive
CCCCCn1c(=O)c(C(=O)NCc2ccccn2)c(O)c2ccccc21 | inactive
Cc1nnc(NC(=O)c2cccn(Cc3cccc(F)c3)c2=O)s1 | inactive
C[C@]12CC[C@H](O)C[C@H]1CC[C@@H]1C2CC[C@]2(C)[C@@H](C3=CC(=O)OC3)[C@@H](O)C[C@]12O (stereo partly drawn) | inactive
Cn1c(O)c(C=NCCN2CCNCC2)c(=O)n(C)c1=O | inactive
CN1CCN(C(=O)COc2ccc(C(C)(C)C)cc2Br)CC1 | inactive
